# Source: PubChem BioAssay
# Rows were chosen to be rich in hits. Some 1.2% of all compounds tested hit in one or more screens of this group.
# PKA-R2B act – activates the human PKA-R2B holoenzyme complex. P22694+P31323. PKA-R2B holoenzyme dissociation, Cy5-IP20 fluorescence polarization; R2B truncated from residue 108, S112A mutant; 0% DMSO only, 100% 113 µM cGMP. activation, % at 11.4 µM. hit rate 0.079% among 340,000;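 active means activation above a cutoff set at the mean over all compounds plus 3 SD, cut at about 18% in these data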;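 further: higher means more holoenzyme dissociation and a rise in polarization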
# PG9 Ab binder – small molecules binding HIV-1 gp120 antibody PG9; AID 624416; TR-FRET gp120-PG9 antibody binding; inhibition, % at 6.7 µM; hit rate 0.43% among 360,000; in the data active means inhibition above about 8.5%
# NR1D1 modulator – Rev-erb alpha (human) modulation. Rev-erbα–FITC-DNA binding, fluorescence polarization, 90 min. hit rate 0.79% among 370,000. activity, % at 10 µM. AID 1259318;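 active means activity above about 14%, limit read from the data; passing the limit was not always enough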;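 further: 0% = DMSO wells with 35 nM protein and 100% = DMSO wells with 750 nM protein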
# PKA-R1A act – activates the PKA-R1A holoenzyme complex; P00514+P68181; PKA-R1A dissociation, Cy5-IP20 fluorescence polarization; scaled: DMSO 0%, 113 µM cGMP 100%; activation, % at 11.4 µM; hit rate 0.083% among 340,000; AID 504707;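 active means percent activation above the mean of all tested compounds plus 3 SD, cut at about 19% in these data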;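 further: higher means more PKAc released from R1A so a rise in polarization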
# NR1D1 mod conf – confirmation of modulators of human Rev-erb alpha DNA binding | activation, % at 25 µM | Rev-erb alpha FITC-DNA binding, fluorescence polarization, 90 min | hit rate 61% among 3,000 | AID 1259319 | shares compounds with NR1D1 modulator;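 active means activation at or above a set limit, or at least 3 SD above the negative control mean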;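 further: 0% = 35 nM protein with DMSO and 100% = 750 nM protein high control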
# RORg counter – affects RORgamma DNA binding in a Rev-erb alpha counter-screen. shares compounds with NR1D1 modulator. purified RORgamma protein-FITC-DNA binding, fluorescence polarization. IC50, µM. hit rate 8% among 910;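 active means Compounds whose fitted half-maximal concentration for disrupting protein-DNA binding is below 10 micromolar; the record names Rev-erb in its text, so the target is in doubt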
# Numbers without * were called inactive; i = inactive; . = no result shown.
SMILES,PKA-R2B act,PG9 Ab binder,NR1D1 modulator,PKA-R1A act,NR1D1 mod conf,others
COc1ccccc1N(C(=O)c1snc(C(N)=O)c1N)C(C(=O)NC1CCCC1)c1ccc(N(C)C)cc1 (stereo not given),-4,-2,36*,-4,10,
CCCSc1nc(SCC(=O)NCc2ccccc2)c2c3c(sc2n1)COC(C)(CC)C3 (stereo not given),0,2,77*,12,78*,RORg counter=>40
COC(=O)C1C(=O)C2=C(CC1C)NC(C)=C(C(=O)OC1CCCC1)C2c1ccc(N(C)C)cc1 (stereo not given),-9,0,6,-18,.,
C[C@@H]1CC2C3CCC4=CC(=O)C=C[C@]4(C)[C@@]3(F)[C@@H](O)C[C@]2(C)[C@@]1(O)C(=O)CO (stereo not given in full),.,.,-5,.,.,
CNc1oc(-c2ccc(F)cc2)nc1S(=O)(=O)c1ccccc1,-1,5,34*,-14,2,
CCc1ccc(-c2cc(C(F)(F)F)n3nc(C(=O)Nc4c(C)nn(Cc5ccccc5C)c4C)cc3n2)s1,-8,.,.,-13,.,
O=C(CSc1nc2ccccc2nc1N1CCCCC1)N1CCN(C(c2ccccc2)c2ccc(Cl)cc2)CC1 (stereo not given),.,.,19*,.,21*,
CCc1ccc(-c2cc(C(F)(F)F)n3nc(C(=O)Nc4c(C)nn(Cc5ccccc5Cl)c4C)cc3n2)s1,-4,-4,72*,-4,38*,RORg counter=>40
O=C(CSc1nnc(-c2ccncc2)n1-c1ccc(Cl)cc1)c1ccc(Cl)c(Cl)c1,.,.,31*,.,31*,RORg counter=>40
CCn1c2ccccc2c2cc(NC(=O)COC(=O)c3cccc(OC)c3)ccc21,.,.,2,.,.,
Cc1cc2nc3c(=O)[nH]c(=O)nc-3n(C[C@@H](O)[C@@H](O)[C@@H](O)COP(=O)(O)O)c2cc1C,.,.,5,.,.,
O=S(=O)(Nc1nc2ccccc2nc1Cl)c1ccc(Cl)cc1,-9,3,-8,1,.,
N#Cc1ccc(-c2cccnc2)nc1SCc1ccc(Cl)cc1Cl,-10,-2,20*,4,6,
CC(C)[C@@H]1C(=O)N[C@H](Cc2cn(S(=O)(=O)c3ccccc3)c3ccccc23)C(=O)N1C,.,.,-1,.,.,
Cc1cc(NC(=O)Nc2cccc(F)c2)n(-c2ccccc2)n1,.,.,2,.,.,
COc1ccc(CN(Cc2cc3cc(OC)c(OC)cc3[nH]c2=O)C(=O)NC2CCCCC2)cc1,8,-1,50*,9,78*,RORg counter=>40
CCOC(=O)N1CCC(NC(=O)c2ccccc2C(=O)O)CC1,2,-2,-3,-1,.,
Oc1ccccc1-c1nc(N2CCCC2)c2ccccc2n1,-10,-2,134*,-5,69*,RORg counter=6.9*
COc1ccc(N2CCN(C(=O)c3ccc(Cn4c(=S)[nH]c5ccc(N6CCOCC6)cc5c4=O)cc3)CC2)cc1,4,0,42*,-5,12,
CO[C@H]([C@H](C)/C=C/N(C)C=O)[C@@H](C)C(=O)CC[C@H](C)[C@H](O)[C@H](C)[C@H]1OC(=O)/C=C/C(C)=C/C[C@H](O)C[C@@H]2C=CC[C@@H](C[C@H](OC)C(C)(O)[C@@H](OC)C[C@@H](OC)[C@@H]1C)O2 (stereo not given in full),.,.,-6,.,.,
COc1ccc(Cn2ccc3ccc(-c4ccc5ccn(C(=O)c6ccccc6C)c5c4)cc32)cc1,.,.,5,.,.,
COC(=O)c1c(S(N)(=O)=O)c2ccccc2n1C,-1,2,-4,3,.,
O=C(Cn1nc(-c2ccccc2)ccc1=O)NCCc1ccccc1F,.,.,-5,.,.,
CNC(=O)COC(=O)c1cc2c(C)nn(-c3ccc(F)cc3)c2s1,-8,1,17*,0,14,
CN(C)C(=O)CSc1cnc2ccccc2n1,1,1,-6,2,.,
SMILES,PKA-R2B act,PG9 Ab binder,NR1D1 modulator,PKA-R1A act,NR1D1 mod conf,others
O=C(Nc1ccc(Cl)cn1)c1ccc2c(Cl)c3c(nc2c1)CCC3,-8,1,-2,-1,.,
CC(=O)c1cc(C#N)c(NCc2cc(-c3ccccc3)no2)nc1C,7,-1,26*,-2,18*,
CCOC(=O)c1nn(-c2ccccc2)c(=O)cc1SC1CCCCC1,3,1,29*,0,26*,
CCOC(=O)c1ccc(N/C=C\C(=O)c2cccc(OC)c2)cc1,-16,2,27*,6,5,
S=c1nc(C2CCCCC2)[nH]c2ccccc12,-4,8,16*,-4,13,
COc1cccc2cc(C(=O)C3=C(O)C(=O)N(CCN4CCOCC4)C3c3cccs3)oc12 (stereo not given),4,6,10,-6,.,
COC(=O)c1cc(-c2cc3ccccc3s2)c(=O)n2c1CCC2,.,.,58*,.,40*,RORg counter=>40
